# Results: PubChem BioAssay AID504339 (National Center for Advancing Translational Sciences (NCATS), 2011)
# The whole screen tested about 390,000 compounds, of which about 17,000 (4.4%) were called active. Another 8% or so got no clear call; they are omitted. Only a selection was taken, and actives are over-represented in it overall. Unmarked numbers belong to inactive results. Calls come from the whole dose curve; as a rule, active = well fitted inhibition curve with a large enough effect; inconclusive = small, poorly fitted or top-dose-only effect; inactive = no such curve, though single readings can be large or run the other way.
# Target: Lysine-specific demethylase 4A (Homo sapiens) (UniProt O75164)
# Assay: qHTS Assay for Inhibitors of JMJD2A-Tudor Domain; note: nearly all actives have a fitted effect of over 50% in size
# Conditions: AlphaScreen JMJD2A-Tudor / H3K4me3 peptide binding; series mostly up to 114 µM; activity change, negative = inhibition: at the top concentration
# % is set by controls: 0 for no effect and ±100 for the full control effect; potency is the fitted concentration of half-maximal effect.
# Lysine-specific demethylase 4A (Homo sapiens), sequence (O75164 whole entry, looked up, the tested form may be a part): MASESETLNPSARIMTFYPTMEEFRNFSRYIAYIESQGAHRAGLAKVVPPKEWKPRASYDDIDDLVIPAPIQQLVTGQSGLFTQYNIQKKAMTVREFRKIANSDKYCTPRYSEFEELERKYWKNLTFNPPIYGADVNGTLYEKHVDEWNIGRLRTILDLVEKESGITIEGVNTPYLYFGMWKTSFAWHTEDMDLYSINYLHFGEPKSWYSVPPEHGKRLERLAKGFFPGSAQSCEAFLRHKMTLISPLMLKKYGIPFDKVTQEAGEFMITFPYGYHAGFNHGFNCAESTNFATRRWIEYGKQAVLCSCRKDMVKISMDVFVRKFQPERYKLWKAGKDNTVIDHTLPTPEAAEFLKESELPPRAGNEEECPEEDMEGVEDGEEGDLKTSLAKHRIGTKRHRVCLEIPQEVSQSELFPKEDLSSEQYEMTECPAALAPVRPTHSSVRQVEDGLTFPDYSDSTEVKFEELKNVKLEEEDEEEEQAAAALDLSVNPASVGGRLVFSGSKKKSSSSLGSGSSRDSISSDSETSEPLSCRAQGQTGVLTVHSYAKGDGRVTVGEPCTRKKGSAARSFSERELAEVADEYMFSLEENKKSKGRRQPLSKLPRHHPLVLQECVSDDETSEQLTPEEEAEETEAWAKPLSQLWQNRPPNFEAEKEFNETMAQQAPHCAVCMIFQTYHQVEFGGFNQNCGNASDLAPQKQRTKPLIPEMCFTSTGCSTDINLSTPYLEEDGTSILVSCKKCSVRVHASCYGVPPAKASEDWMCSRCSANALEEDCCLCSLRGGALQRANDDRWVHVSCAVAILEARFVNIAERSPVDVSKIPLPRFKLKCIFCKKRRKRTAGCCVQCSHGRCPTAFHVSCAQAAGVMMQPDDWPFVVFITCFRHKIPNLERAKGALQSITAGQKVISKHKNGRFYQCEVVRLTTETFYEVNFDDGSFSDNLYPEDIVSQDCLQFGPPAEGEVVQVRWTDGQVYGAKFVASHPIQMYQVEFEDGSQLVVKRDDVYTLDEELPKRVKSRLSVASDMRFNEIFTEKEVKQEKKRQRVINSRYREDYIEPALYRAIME
SMILES,"activity change, negative = inhibition",Potency
CCCCOc1ccc(Cn2c(=O)oc3ccc(C)cc32)cc1OC,61.2%,–
CCC(=O)N1CCc2cc(Br)cc(S(=O)(=O)Nc3ccc(C)cc3C)c21,-6.73%,–
COc1cc(OC)c(C(=O)Nc2ccc(N(C)C)cc2)cc1OC,–,79.4 µM (active)
C/C(=N\Nc1cccc(C(=O)O)c1)c1ccc2c(c1)Nc1ccccc1S2,–,56.2 µM (active)
COC(=O)C1(C)NC(c2ccc(F)cc2)C2C(=O)N(c3ccccc3)C(=O)C21 (stereo not given),1.31%,–
COc1ccc(NC(=O)N2CCC(Cc3ccccc3)CC2)cc1,-2.41%,–
Cc1ccc(F)cc1S(=O)(=O)N1CCC(c2nc3ccccc3s2)CC1,8.18%,–
CCc1cnc2c(c1SCC(=O)N1CCC(C)CC1)c(=O)n(C)c(=O)n2C,-9.42%,–
O=c1nc2s/c(=C\c3ccco3)c(=O)n2nc1Cc1ccccc1,–,50.1 µM (active)
COc1ccc(NC(=O)CCNS(=O)(=O)c2ccc3c(c2)CCCC(=O)N3)cc1Cl,2.27%,–
COc1ccc(S(=O)(=O)NCC(c2ccc(C)cc2)N2CCN(C)CC2)cc1OC (stereo not given),-5.52%,–
Cc1cccc(NC(=O)CSc2nnc(CNC(=O)c3cccc(C)c3)n2-c2ccccc2)c1,-19.5%,–
CCN1CCN(CCCNC(=O)c2cnn(-c3ccc(C)cc3C)c2C2CCN(C(=O)OC(C)(C)C)CC2)CC1,-25.9%,–
CN1CCN(CCCNC(=O)c2ccc(/C=C3\Oc4ccccc4N(Cc4ccc(Cl)cc4)C3=O)cc2)CC1,-1.17%,–
CCN(CC)c1ccc(C2C(C(N)=O)=C(C)Nc3nc(SCc4ccccc4)nn32)cc1 (stereo not given),-2.39%,–
Cc1csc2nc(COC(=O)c3ccc(NC(=O)COc4ccccc4F)cc3)cc(=O)n12,8.61%,–
CNCC(O)CN1CCN(c2ccccc2OC)CC1 (stereo not given),-8.45%,–
Brc1cccc(-c2nnn3c2nc(NC2CCCCC2)c2ccccc23)c1,21.2%,–
CCOC(=O)c1c(C)oc2nc(C)nc(N3CCN(c4ccc(OC)cc4)CC3)c12,–,39.8 µM (active)
COc1ccc(CCNC(=O)COC(=O)c2cc(=O)c3ccccc3o2)cc1,5.23%,–
CC(=O)N1CCCc2cc(S(=O)(=O)N3CCC(C(=O)NCc4ccc(C)cc4)CC3)ccc21,-11.6%,–
CCOC(=O)c1c(NC(=O)Cc2coc3ccc(CC)cc23)sc2c1CCC2,5.56%,–
Cc1ccc(S(=O)(=O)N2CCC(C(=O)N3CCCCCCC3)CC2)cc1,-7.56%,–
CC(C)c1ccc(OCC(O)Cn2cnc3ccccc32)cc1 (stereo not given),-33.6%,–
C=CCn1c(COc2ccccc2C)nnc1SCC(=O)O,-21.3%,–

SMILES,"activity change, negative = inhibition",Potency
COc1ccc(C2/C(=C(/O)c3ccccc3)C(=O)C(=O)N2C)c(OC)c1 (stereo not given),-13%,–
O=S(=O)(NC1CC1)c1ccc2c3c(cccc13)CC2,–,17.8 µM (active)
COc1ccc(CCNC(=O)c2cn(C)c3ccc(S(=O)(=O)N(C)C4CCCCC4)cc3c2=O)cc1OC,-4.33%,–
CCOC(=O)c1c(NC(=O)c2cc(CC)on2)sc(C(C)=O)c1C,4.78%,–
C=CC1=C(C(=O)O)N2C(=O)[C@@H](NC(=O)/C(=N/OCC(=O)O)c3csc(N)n3)[C@H]2SC1,–,25.1 µM (active)
CCOc1ccc(-n2c(O)c(/C=N/Nc3nnc(C)c(=O)[nH]3)c3ccccc3c2=O)cc1,–,28.2 µM (active)
c1ccc2c(CNn3cnnc3)cccc2c1,0% [at 11.4 µM],–
Cn1c2ccccc2c(=O)c2c(=O)n(Cc3ccco3)c(COc3ccccc3)nc21,–,44.7 µM (active)
COc1ccccc1C(=O)NCCn1cc(SCc2ccccc2Cl)c2ccccc21,-8.21%,–
O=C1COc2c1ccc(O)c2O,–,5.62 µM (active)
CCCOc1ccc(C(=O)Nc2ccc3oc(-c4cccc(Cl)c4Cl)nc3c2)cc1,-1.63%,–
CCOC(=O)c1cccc(NC(=O)C(Cc2ccccc2)NS(=O)(=O)c2cccc3nsnc23)c1 (stereo not given),-25.7%,–
CCN(CC)CCCN=Cc1c(O)n(-c2ccc(C)cc2)c(=O)c2ccccc12,-18.3%,–
CC[C@H](C)[C@@H](C(=O)N1CCNCC1)n1cc([C@@H](N)Cc2ccc(O)cc2)nn1,-33.6%,–
Cc1cc(C(=O)NNC(=S)NC(C)c2ccccc2)cs1 (stereo not given),-11.3%,–
CC(=O)Oc1ccc(C(C)=O)c2c1OCCO2,-12.2%,–
CC(=O)Nc1cccc(OCC(=O)/C=C2\N(C)c3ccccc3C2(C)C)c1,-26.1%,–
COc1cc(C)c(S(=O)(=O)N2CCOCC2)c(C)c1C,0%,–
Cc1cc(N=Nc2ccc3ccccc3c2)ccc1O,–,44.7 µM (active)
Cc1cc(NC(=O)CCC(=O)N(CC(=O)NCC2CCCO2)c2ccccc2C)no1 (stereo not given),2.52%,–
COC(=O)c1ccc(COc2ccc(/C=N/NC(=O)C(=O)Nc3ccc(OC)cc3)cc2OC)o1,10%,–
COc1cc(/C=N/Nc2ccc(C)cc2)cc(Br)c1O,–,50.1 µM (active)
CCC(=O)N1N=C(c2ccc(OC)cc2)CC1c1cn(-c2ccccc2)nc1-c1cccs1 (stereo not given),-8.58%,–
CC(Sc1nnnn1C)C(=O)NC(=O)NC1CCCCC1 (stereo not given),-15.8%,–
CCc1ccc2oc(-c3ccc(C)c(NC(=O)/C=C/c4ccco4)c3)nc2c1,-16.7%,–
